This is an account of results in PubChem BioAssay (NCATS).

Assay [1] has as its target Lysosomal acid glucosylceramidase (Homo sapiens) (UniProt P04062). The assay is described as follows: Glucocerebrosidase-p2 (AID 348; in the data active = potency below about 10 µM; note: potency is the fitted concentration of half-maximal effect). The conditions noted are these: purified GBA, blue fluorogenic substrate, 40 min. In outline: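 Normal human glucocerebrosidase (0.2 nM) with blue fluorogenic substrate (80 uM final) in citrate/phosphate pH 5.9 with 10mM sodium taurocholate, 0.01% tween-20; 40 min RT, NaOH/glycine stop; fluorescence Ex 365/Em 440; AC50 from a titration from 0.6 nM upwards.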

Assay [2] in a line: AP1 Signaling Pathway (AID 357).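 Note: ME-180 reporter cells stimulated with EGF at its EC50 level; % is set by controls: 0 for no effect and ±100 for the full control effect.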 The following applies: ME-180 AP-1-bla reporter, EGF-induced, beta-lactamase ratio, 5 h; at 7.69 µM (top of the series) unless noted. In outline: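 Beta-lactamase reporter under AP-1 response element, ME-180 background. Stimulus: EC50 EGF. Compound exposure 5 h, 37 °C. Detection: CCF4, 2.5 h RT, 460/530 nm. Values: AC50 from titration.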
In assay [3] the target is Cytochrome P450 1A2 (Homo sapiens) (UniProt P05177). The assay is described as follows: p450-cyp1a2 (AID 410; calls by dose curve; note: potency is the fitted concentration of half-maximal effect). The conditions noted are these: recombinant CYP1A2, luciferin-ME demethylation, luminescence; series mostly up to 57 µM. In outline:
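O-Demethylation of luciferin 6' methyl ether by human CYP1A2 is monitored as luciferase luminescence. Substrate sits at Km (100uM); enzyme is 20nM. Values are scaled to 57 uM furafylline as maximal inhibition.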

Assay [4] can be described thus: NFAT Signaling Pathway (AID 444).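 Note: carbachol stimulus at about its EC50 of 1 µM final; % is set by controls: 0 for no effect and ±100 for the full control effect.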 The conditions noted are these: Jurkat NFAT-bla M1, carbachol, beta-lactamase ratio, 5 h; at 7.69 µM (top of the series) unless noted. In outline:
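Jurkat cells with NFAT-driven β-lactamase reporter and co-expressed M1 receptor, stimulated with carbachol (final 1 uM, ~EC50), compound titration, 5 h at 37 °C. CCF4 loaded 1 h at RT; 460/530 nm ratio gave %activity and AC50.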

The nature of assay [5]: Stat Signaling Pathway (AID 446).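 Note: ME-180 cervical cancer cells given 40 pM IL-6 alongside compound; SIE-controlled beta-lactamase reporter measured as 460/530 nm FRET emission ratio; % is set by controls: 0 for no effect and ±100 for the full control effect.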 The conditions noted are these: ME-180 (cervical carcinoma) SIE beta-lactamase reporter, IL-6 stimulated, 5 h; at 7.69 µM (top of the series) unless noted. In outline:
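FRET read-out (405 nm excitation, 460/530 nm emission) of a beta-lactamase reporter under a STAT-inducible element in ME-180 cervical carcinoma cells. Cells with compound receive 40 pM IL-6 for 5 h. Values are normalised to AC90 stimulation and AC90 JAK-inhibitor controls.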

Assay [6] has as its target Glucocorticoid receptor (Homo sapiens) (UniProt P04150). The assay is described as follows: GR-EFC Redistribution (AID 451; calls by dose curve; note: potency is the fitted concentration of half-maximal effect). The conditions noted are these: CHO-K1 GR-EFC translocation, beta-gal luminescence, 2 h. In outline: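 CHO-K1 cells expressing nuclear EA and GR-ED fragments of b-gal; compounds titrated up to 46 uM final, 2 h at 37 C. GR nuclear translocation read as complemented b-gal luminescence after 1 h RT detection.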

Assay [7] addresses Mitogen-activated protein kinase 10 (Mus musculus) (UniProt Q61831). The assay can be described thus: JNK3 AlphaScreen Assay (AID 530).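 Note: kinase came from lysate of stimulated human HepG2 cells; signal reports phosphorylation of biotinylated GST-cJun 1-79 at Ser73 with 10 µM ATP; % is set by controls: 0 for no effect and ±100 for the full control effect.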 The conditions noted are these: JNK3 lysate, c-Jun phosphorylation; series mostly up to 57.1 µM. In outline: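 Activity was read by AlphaScreen after JNK3-containing HepG2 lysate (cytokine pre-activated) phosphorylated biotinylated GST-cJun with 10 uM ATP at room temperature. Phospho-Ser73 cJun antibody with Protein-A acceptor beads provided detection.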

For assay [8], the target named is 3',5'-cyclic-AMP phosphodiesterase 4B (Homo sapiens) (UniProt Q07343). The assay is described as follows: qHTS Assay for Inhibitors of PDE-IV (AID 607; active = well fitted activation curve with a large enough effect in the main read-out, with a control signal flat, not every such curve was filed as active; note: % of control where 0% means no effect). The conditions noted are these: HEK293 ACTOne CNG channel cells, membrane potential fluorescence; series mostly up to 22.9 µM. In outline: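 Cell-based read-out of cAMP via a modified cyclic nucleotide-gated channel and membrane potential dye (535/590 nm) in HEK293 cells expressing PDE4 endogenously. Compounds tested up to 22.9 uM final; 100 uM RO 20-1724 reference.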
Chain of 3',5'-cyclic-AMP phosphodiesterase 4B (Homo sapiens) (Q07343 whole entry, looked up): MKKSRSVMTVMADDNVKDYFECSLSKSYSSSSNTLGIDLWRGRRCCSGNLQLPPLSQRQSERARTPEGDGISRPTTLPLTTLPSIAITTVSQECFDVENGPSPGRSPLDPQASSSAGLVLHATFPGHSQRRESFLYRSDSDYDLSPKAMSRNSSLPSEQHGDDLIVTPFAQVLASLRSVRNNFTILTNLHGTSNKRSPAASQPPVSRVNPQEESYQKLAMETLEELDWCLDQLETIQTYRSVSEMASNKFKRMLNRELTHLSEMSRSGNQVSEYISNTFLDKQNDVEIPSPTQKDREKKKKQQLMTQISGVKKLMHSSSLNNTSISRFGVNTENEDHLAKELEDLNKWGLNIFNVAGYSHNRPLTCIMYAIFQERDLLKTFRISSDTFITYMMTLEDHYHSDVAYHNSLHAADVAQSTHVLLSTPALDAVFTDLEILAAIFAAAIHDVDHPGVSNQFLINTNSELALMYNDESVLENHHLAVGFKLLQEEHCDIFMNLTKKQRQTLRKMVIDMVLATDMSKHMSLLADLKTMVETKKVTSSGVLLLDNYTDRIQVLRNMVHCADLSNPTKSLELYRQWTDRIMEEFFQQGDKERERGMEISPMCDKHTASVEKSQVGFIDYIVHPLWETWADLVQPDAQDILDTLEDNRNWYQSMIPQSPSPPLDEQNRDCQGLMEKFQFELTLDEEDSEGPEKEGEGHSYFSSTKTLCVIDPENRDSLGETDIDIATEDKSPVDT

The target of assay [9] is Cytochrome P450 3A4 (Homo sapiens) (UniProt P08684). The assay can be described thus: qHTS Assay for Activators of Cytochrome P450 3A4 (AID 885; active = well fitted curve in the direction sought with a large enough effect; an effect the other way counts as inactive or inconclusive; note: nearly all actives have a fitted effect of over 65% in size; note: potency is the fitted concentration of half-maximal effect). The conditions noted are these: recombinant CYP3A4, Luciferin-PPXE luminescence, 60 min; series mostly up to 57.1 µM. In outline: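 Luminescent readout of luciferin formed from 25 uM Luciferin-PPXE (KM level) by 20 nM CYP3A4 in 200 mM KPO4, with 60 min NADPH-driven reaction at room temperature after 10 min compound exposure. Ketoconazole (57 uM) defined 100% inhibition.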
Chain of Cytochrome P450 3A4 (Homo sapiens) (P08684 whole entry, looked up): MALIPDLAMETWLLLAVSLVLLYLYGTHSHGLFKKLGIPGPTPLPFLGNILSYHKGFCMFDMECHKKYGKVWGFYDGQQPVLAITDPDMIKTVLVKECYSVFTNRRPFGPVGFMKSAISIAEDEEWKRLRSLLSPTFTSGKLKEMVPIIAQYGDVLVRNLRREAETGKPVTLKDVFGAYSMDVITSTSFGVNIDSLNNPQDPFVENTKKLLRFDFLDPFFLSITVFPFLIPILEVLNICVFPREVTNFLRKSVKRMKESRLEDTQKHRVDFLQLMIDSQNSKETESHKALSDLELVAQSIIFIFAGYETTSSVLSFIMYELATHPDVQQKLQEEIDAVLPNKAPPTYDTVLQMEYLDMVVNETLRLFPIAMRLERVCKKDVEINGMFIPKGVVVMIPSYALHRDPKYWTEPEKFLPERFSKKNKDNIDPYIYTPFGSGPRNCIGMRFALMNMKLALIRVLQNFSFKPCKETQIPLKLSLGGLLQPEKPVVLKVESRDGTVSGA
A general note: qHTS replaces the single test concentration by a dilution series.

A short description of assay [10]: qHTS Assay for Lipid Storage Modulators (AID 1519; calls by dose curve). The following applies: Drosophila S3 cells, BODIPY lipid droplet/cell ratio, laser cytometry, cells loaded with oleic acid; for activity change, negative = inhibition: at 57.5 µM (top of the series). In outline:
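Cells seeded at 5,000 per well were treated with compounds over a concentration series and loaded with oleic acid (400 uM, as added). Lipid droplet fluorescence (488 nm excitation, 500-530 nm channel) was read by laser-scanning cytometry and normalized to 20 uM Triacsin C.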

Assay [11] in a line: Primary qHTS for small molecule stabilizers of the endoplasmic reticulum resident proteome: Secreted ER Calcium Modulated Protein (SERCaMP) assay (AID 1508630; active = well fitted curve in the direction sought with a large enough effect; an effect the other way counts as inactive or inconclusive; note: % is set by controls: 0 for no effect and ±100 for the full control effect). The conditions noted are these: SH-SY5Y GLuc-SERCaMP (Gaussia luciferase released on ER calcium loss) secretion, thapsigargin, luminescence; series mostly up to 38.4 µM. In outline:
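The SH-SY5Y reporter protocol was run at 3 concentrations up to 38.3 uM (primary) or 11 concentrations (follow-up): 16 h compound, 100 nM thapsigargin for 4 h, then extracellular luciferase luminescence.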

Assay [12] addresses Cytochrome P450 3A4 (Homo sapiens) (UniProt P08684). The assay can be described thus: qHTS Assay for Inhibitors and Substrates of Cytochrome P450 3A4 (AID 884; active = well fitted curve in the direction sought with a large enough effect; an effect the other way counts as inactive or inconclusive; note: nearly all actives have a fitted effect of over 50% in size; note: potency is the fitted concentration of half-maximal effect). The following applies: recombinant CYP3A4, Luciferin-PPXE luminescence; series mostly up to 57.1 µM. In outline: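 Luminescent readout of luciferin produced by CYP3A4 (20 nM) dealkylation of Luciferin-PPXE, 25 uM (its KM). NADPH-driven reaction ran 60 min at RT after 10 min compound preincubation; data scaled to 57 uM ketoconazole as 100% inhibition.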

Assay [13] addresses Cytochrome P450 2D6 (Homo sapiens) (UniProt P10635). The assay is described as follows: qHTS Assay for Inhibitors and Substrates of Cytochrome P450 2D6 (AID 891; active = well fitted curve in the direction sought with a large enough effect; an effect the other way counts as inactive or inconclusive; note: potency is the fitted concentration of half-maximal effect; nearly all actives have a fitted effect of over 60% in size). The following applies: recombinant CYP2D6, luciferin-ME EGE luminescence; series mostly up to 57.1 µM. In outline:
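Luminescent read-out of luciferin formed by 5 nM human CYP2D6 demethylating 30 uM Luciferin-ME EGE (Km level) over 60 min at room temperature after NADPH regeneration addition. Data normalized to full inhibition by 1.43 uM quinidine.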

Setting [14] is: measured here: cell count channel max response.
[15] abbreviates: measured here: lipid channel max response.

Inconclusive results are not listed. Calls of active or inactive are those of the source. Unless noted, calls come from the whole dose curve; as a rule, active = well fitted curve in either direction with a large enough effect (not every such curve was filed as active); inconclusive = small, poorly fitted or top-dose-only effect, or another doubt; inactive = flat fitted curve, though single readings scatter.

Chain of Cytochrome P450 1A2 (Homo sapiens) (P05177 whole entry, looked up): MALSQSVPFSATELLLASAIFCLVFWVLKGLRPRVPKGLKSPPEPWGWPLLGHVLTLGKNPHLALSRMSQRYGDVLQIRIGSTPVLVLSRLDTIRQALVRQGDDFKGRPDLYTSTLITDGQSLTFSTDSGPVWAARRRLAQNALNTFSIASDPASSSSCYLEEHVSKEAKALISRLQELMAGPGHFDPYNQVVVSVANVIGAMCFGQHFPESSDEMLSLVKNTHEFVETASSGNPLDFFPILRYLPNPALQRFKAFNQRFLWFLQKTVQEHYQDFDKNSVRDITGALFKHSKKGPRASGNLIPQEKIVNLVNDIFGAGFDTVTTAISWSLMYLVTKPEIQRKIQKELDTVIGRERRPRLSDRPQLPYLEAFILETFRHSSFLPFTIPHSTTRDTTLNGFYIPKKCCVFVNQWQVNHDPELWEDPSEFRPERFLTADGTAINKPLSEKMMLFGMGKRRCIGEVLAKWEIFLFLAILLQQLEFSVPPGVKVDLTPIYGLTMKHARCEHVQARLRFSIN
Chain of Glucocorticoid receptor (Homo sapiens) (P04150 whole entry, looked up, the tested form may be a part): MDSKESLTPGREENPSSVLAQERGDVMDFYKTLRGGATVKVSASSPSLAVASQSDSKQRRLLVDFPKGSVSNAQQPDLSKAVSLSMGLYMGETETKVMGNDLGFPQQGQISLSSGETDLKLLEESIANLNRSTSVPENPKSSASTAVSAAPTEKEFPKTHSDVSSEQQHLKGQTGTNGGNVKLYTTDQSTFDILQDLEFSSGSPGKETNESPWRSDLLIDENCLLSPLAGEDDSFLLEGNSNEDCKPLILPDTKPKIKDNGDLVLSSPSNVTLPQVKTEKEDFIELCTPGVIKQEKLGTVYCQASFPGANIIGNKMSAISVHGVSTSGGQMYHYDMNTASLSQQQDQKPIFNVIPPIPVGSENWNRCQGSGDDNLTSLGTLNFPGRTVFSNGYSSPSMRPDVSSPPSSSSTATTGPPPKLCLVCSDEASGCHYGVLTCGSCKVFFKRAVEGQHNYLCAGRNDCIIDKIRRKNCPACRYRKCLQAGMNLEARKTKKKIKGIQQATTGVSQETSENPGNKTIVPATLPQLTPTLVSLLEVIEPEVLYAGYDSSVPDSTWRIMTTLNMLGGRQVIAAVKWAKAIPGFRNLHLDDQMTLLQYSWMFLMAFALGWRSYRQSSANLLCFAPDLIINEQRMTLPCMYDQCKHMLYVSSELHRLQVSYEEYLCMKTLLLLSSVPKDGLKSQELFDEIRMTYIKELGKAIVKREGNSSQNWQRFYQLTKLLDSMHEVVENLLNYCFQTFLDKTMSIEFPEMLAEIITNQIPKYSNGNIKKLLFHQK
Chain of Lysosomal acid glucosylceramidase (Homo sapiens) (P04062 whole entry, looked up): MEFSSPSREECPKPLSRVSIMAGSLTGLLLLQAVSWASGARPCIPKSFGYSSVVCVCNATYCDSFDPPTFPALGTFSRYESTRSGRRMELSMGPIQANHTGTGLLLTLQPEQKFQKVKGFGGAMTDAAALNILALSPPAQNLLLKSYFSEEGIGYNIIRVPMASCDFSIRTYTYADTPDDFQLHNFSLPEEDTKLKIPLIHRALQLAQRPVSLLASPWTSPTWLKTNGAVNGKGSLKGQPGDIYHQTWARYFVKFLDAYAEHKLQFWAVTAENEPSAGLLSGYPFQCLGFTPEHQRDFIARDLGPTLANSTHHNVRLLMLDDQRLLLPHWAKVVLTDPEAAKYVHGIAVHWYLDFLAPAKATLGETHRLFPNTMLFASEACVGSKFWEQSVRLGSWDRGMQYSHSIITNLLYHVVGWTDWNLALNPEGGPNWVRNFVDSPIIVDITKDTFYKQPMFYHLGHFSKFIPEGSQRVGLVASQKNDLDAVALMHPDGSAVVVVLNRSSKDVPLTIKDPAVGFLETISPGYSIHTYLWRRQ
Chain of Cytochrome P450 2D6 (Homo sapiens) (P10635 whole entry, looked up): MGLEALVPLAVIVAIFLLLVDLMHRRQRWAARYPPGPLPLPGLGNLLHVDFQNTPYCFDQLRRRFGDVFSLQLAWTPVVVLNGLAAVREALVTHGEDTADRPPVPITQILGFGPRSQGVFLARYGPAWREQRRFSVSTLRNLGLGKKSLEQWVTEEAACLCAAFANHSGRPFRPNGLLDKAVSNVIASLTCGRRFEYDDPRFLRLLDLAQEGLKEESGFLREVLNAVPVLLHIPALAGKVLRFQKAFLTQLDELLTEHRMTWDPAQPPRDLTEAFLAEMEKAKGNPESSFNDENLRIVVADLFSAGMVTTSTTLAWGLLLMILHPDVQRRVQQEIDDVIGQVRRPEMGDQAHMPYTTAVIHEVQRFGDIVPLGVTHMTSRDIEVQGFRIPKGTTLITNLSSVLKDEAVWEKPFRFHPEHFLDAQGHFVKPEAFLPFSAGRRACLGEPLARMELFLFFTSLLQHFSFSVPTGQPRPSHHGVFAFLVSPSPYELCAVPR

For the compound `O=C(c1csnn1)N1CCC2(CC1)CN(C(c1ccccc1)c1ccccc1)C2`, the Potency in assay [1] is > 11.4 µM (inactive); in assay [6] it was > 46 µM (inactive); in assay [9] it was 10 µM (active). Besides, the values for the activity change, negative = inhibition in [2], in assay [4] and in assay [10] were 3.92% (inactive), -2.37% (inactive) and 3.78% (inactive), respectively. Moreover, the Potency result in assay [3], in [8] and in [11] was “inactive” each time. Besides, the activity, negative = inhibition in assay [5] was -0.642% (inactive). Moreover, in assay [7], the compound was called inactive. Further, the max response in [10] (setting [14]) worked out at 18.7%; in [10] (setting [15]), 24.2%.
In the case of `CN1CCCC2(CCN(C(=O)c3cnccn3)CC2)C1`, the Potency in assay [1] is > 11.4 µM (inactive); in assay [6], > 46 µM (inactive). In addition, the activity change, negative = inhibition is -9.74% (inactive) in assay [2], -25% (inactive) in assay [4] and -0.798% (inactive) in assay [10]. The Potency result in [3], in assay [8], in assay [9] and in assay [11] was “inactive” throughout. In addition, in assay [5], the activity, negative = inhibition was 3.76% (inactive). Moreover, the compound was classed as inactive in assay [7]. Moreover, the max response in assay [10] (setting [14]) stood at 2.95%; in assay [10] (setting [15]), 3.48%.
Turning to `COC(=O)N1CCC2(CC1)CN(C(c1ccccc1)c1ccccc1)C2`, the Potency in assay [1] was > 11.4 µM (inactive); in [6], > 46 µM (inactive); in [13], 794 nM (active). The values for the activity change, negative = inhibition in assay [2], in assay [4] and in [10] were 3.69% (inactive), -16.9% (inactive) and -2.77% (inactive), respectively. For the same compound, the Potency entry in assay [3], in [8], in assay [12] and in assay [11] was “inactive” in each case. Besides, the activity, negative = inhibition in assay [5] was 5.28% (inactive). Moreover, the compound was classed as inactive in [7]. Besides, the values for the max response in assay [10] (setting [14]) and in [10] (setting [15]) were 5.36% and 5.91%, respectively.
`FC(F)(F)c1cc(CN2CCCC3(CCNCC3)C2)cc(C(F)(F)F)c1`: the Potency was > 11.4 µM (inactive) in assay [1], > 46 µM (inactive) in [6] and 7.94 µM (active) in [12]. Further, the values for the activity change, negative = inhibition in assay [2], in [4] and in assay [10] were 2.64% (inactive), -4.7% (inactive) and 0.357% (inactive), respectively. The Potency entry in assay [3], in [8], in assay [9] and in assay [11] was “inactive” throughout. The activity, negative = inhibition in assay [5] was 1.59% (inactive). Also, the compound was called inactive in [7]. The max response in assay [10] (setting [14]) is -0.613%; in assay [10] (setting [15]) it was 2.14%.
In the case of `O=C(c1cccc(F)c1)N1CCC2(CC1)CCN(c1ccccc1)CC2`, the Potency in [1] was > 11.4 µM (inactive); in assay [3], 15.8 µM (active); in [6], > 46 µM (inactive); in assay [9], 7.94 µM (active). Further, the activity change, negative = inhibition in assay [2] is -0.371% (inactive); in assay [4], -2.46% (inactive); in assay [10], 3.88% (inactive). Moreover, in assay [5], the activity, negative = inhibition was -10.8% (inactive). The result in assay [7] was inactive. The Potency entry in [8], in assay [12] and in assay [11] was “inactive” each time. In addition, the max response was -3.82% in assay [10] (setting [14]) and 4.22% in assay [10] (setting [15]).
